High-throughput results: PubChem, several laboratories
The list is not random: actives were taken first. Their share in the collection is about 1.4%.
SARS 3CLpro inh: SARS-CoV 3CLpro protease inhibition | P0C6X7 | AID 1706 | inhibition, % at 6 µM | 290,000 compounds, 0.14% hits | recombinant SARS-CoV 3CLpro, quenched FRET peptide cleavage; in the data active = inhibition above about 12%
Sa ugtP lethal: kills S. aureus RN4220 lacking UgtP; S. aureus RN4220 ugtP deletion, OD600 growth, 16 h; growth inhibition, % (concentration not given with the values); 330,000 compounds, 0.54% hits; AID 1259309; in the data active = growth inhibition above about 68%;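 note: plate controls were untreated wells for no effect and antibiotic for full effect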
BJeLR lethal: BJeLR cell viability loss. BJeLR (HRASV12) viability, CellTiter-Glo ATP luminescence, 48 h. inhibition, % (test concentration not listed). 300,000 compounds, 0.17% hits. AID 1554; in the data active = inhibition above about 50%
RN4220 kill: kills Staphylococcus aureus RN4220. S. aureus RN4220 growth, OD600, 16 h. 330,000 compounds, 0.33% hits. inhibition, % (no concentration beside the values); in the data active = inhibition above about 85%;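 note: plate controls were untreated cells for no effect and reference antibiotic for full effect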
PrPC surface inh: cell surface PrPC inhibition, primary TR-FRET screen; P04156; TR-FRET read-out; inhibition, % at 13.8 µM; 370,000 compounds, 0.43% hits; AID 720596; in the data active = inhibition above about 24%; note: 0% = median of the test wells and 100% = reference compound wells
DUSP3 inh: inhibitors of human VHR1 phosphatase (DUSP3) | recombinant VHR phosphatase, pNPP absorbance | 290,000 compounds, 0.52% hits | P51452 | inhibition, % at 13.3 µM; in the data active = inhibition above about 50%
Target sequence (P51452 whole entry, looked up): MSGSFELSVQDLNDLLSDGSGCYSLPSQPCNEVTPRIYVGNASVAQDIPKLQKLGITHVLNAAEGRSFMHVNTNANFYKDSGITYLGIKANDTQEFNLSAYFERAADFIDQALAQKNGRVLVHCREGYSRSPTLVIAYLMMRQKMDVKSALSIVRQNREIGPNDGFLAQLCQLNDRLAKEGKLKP
An asterisk follows results filed as active; . = not tested or not shown; + = active, no number.

SMILES | SARS 3CLpro inh | Sa ugtP lethal | BJeLR lethal | RN4220 kill | PrPC surface inh | DUSP3 inh
Cc1ccc(/C=C/C(=O)Nc2nnc(SCc3ccc(C#N)cc3)s2)o1 | 3 | -23 | 2 | 4 | 4 | 60*
Nc1nc(SCC(=O)Nc2ccc(S(N)(=O)=O)cc2)n[nH]1 | 4 | 6 | -1 | -1 | 1 | 27
CC(=O)n1cc(C2C=C(C(=O)NCc3ccccc3)OC(OCc3ccc(CO)cc3)C2)c2ccccc21 (centres undefined) | . | 5 | . | 5 | . | .
NC(N)=NS(=O)(=O)c1ccc(NC(=S)NC(=O)c2ccccc2)cc1 | -1 | + | 8 | 93 | -6 | -12
CC1CCN(C(=O)c2[nH]cnc2C(=O)NC(C)C(=O)OC(C)(C)C)CC1 (centres undefined) | . | 3 | . | 6 | . | .
c1ccc(-c2nnc(-c3ccccn3)c(-c3ccccn3)n2)nc1 | 0 | 2 | -3 | 1 | -16 | -3
O=C(O)/C=C\C(=O)Nc1ccc(N2CCN(c3cccc(Cl)c3)CC2)cc1 | -1 | 0 | 3 | 3 | 0 | 57*
C#CCNC(=O)C1=CC(c2ccc(C(F)(F)F)cc2)CC(OCc2ccc(CO)cc2)O1 (centres undefined) | . | 7 | . | 9 | . | .
O=C(NC(CO)(CO)CO)C1CCCN1S(=O)(=O)c1cccc2cccnc12 (centres undefined) | . | -11 | . | -4 | . | .
COc1cccc(OC)c1C(=O)Nc1sc2c(c1C(N)=O)CCN(Cc1ccccc1)C2 | -7 | 0 | 1 | -8 | -7 | 29
COc1ccccc1Oc1ccnc2cc(Cl)ccc12 | -1 | 0 | -4 | -4 | 3 | 58*
N#Cc1c(-c2ccccc2)nc(SCc2ccc(Cl)cc2)[nH]c1=O | 4 | . | -5 | . | -3 | -29
COc1ccc(NC(=O)Cc2ccc(Cl)c(Cl)c2)cn1 | 3 | -1 | 8 | 5 | 5 | 13
O=C(NCCCN1CCOCC1)c1ccc2c(c1)N(Cc1cccc(Cl)c1)C(=O)c1ccccc1S2=O (centres undefined) | 5 | 5 | 2 | -3 | -11 | 12
Cn1ncc2c(O/N=C(\N)c3ccc(C(C)(C)C)cc3)ncnc21 | 1 | . | 99* | . | . | 4
O=C(O)c1cn(-c2ccc(N3CCCC3)c(F)c2)c2c(F)c(F)c(F)cc2c1=O | -1 | 100* | 4 | 8 | -4 | 38
COC(=O)c1cc(COc2ccc3oc(C)c(C(=O)OC(C)C)c3c2)c(C)o1 | -4 | 96* | -7 | 2 | -1 | 2
CC(=O)OC1C(=O)[C@]2(C)C(O)CC3OC[C@@]3(OC(C)=O)C2C(OC(=O)c2ccccc2)[C@]2(O)CC(OC(=O)C(O)C(NC(=O)c3ccccc3)c3ccccc3)C(C)=C1C2(C)C (some centres undefined) | . | 1 | . | 2 | . | .
CCc1sc(N(C(=O)Cc2ccccc2)c2ccccc2F)nc1-c1ccc(C)cc1 | 1 | 85* | -8 | -11 | -6 | 28
Cc1ccc(-n2nc3cc(C)c(NC(=S)NC(=O)/C=C/c4ccco4)cc3n2)cc1 | 6 | 28 | -3 | -1 | 18 | 20
Clc1ccc(CSC(Cn2ccnc2)c2ccc(Cl)cc2Cl)cc1 (centres undefined) | 3 | 85 | 0 | 97* | 12 | -7
NC1=C(Br)C(=O)c2ccccc2C1=O | 1 | 95* | 5 | 77 | -42 | 13
O=C(CCC(=O)Nc1ccc(Cl)cc1Cl)NN=Cc1ccc([N+](=O)[O-])o1 | . | 100* | . | 96* | . | .
Cc1oc(-c2ccccc2Cl)nc1CS(=O)CC(=O)NCCCN1CC(C)CC(C)C1 (centres undefined) | -1 | . | 0 | . | 14 | 52*
CCOC(=O)N1C2=NC(C(=O)OC)=C(C(=O)OC)C3Nc4ccccc4[C@]23CC1C(=O)OC (some centres undefined) | . | -1 | . | 2 | . | .
SMILES | SARS 3CLpro inh | Sa ugtP lethal | BJeLR lethal | RN4220 kill | PrPC surface inh | DUSP3 inh
CCCCCCCN1C(Nc2ccccc2)=NCC1Cc1ccccc1 (centres undefined) | . | -3 | . | -3 | . | .
CCN1C(=O)C2C(c3ccc(-c4ccc(OC)cc4)c(OC)c3)N[C@@](C)(C(=O)OC)C2C1=O (some centres undefined) | . | -5 | . | 3 | . | .
CC(=O)Nc1ccc(/C=N/Nc2nc3ccccc3[nH]2)cc1 | -1 | . | 67* | . | -12 | -4
CCOC(=O)N1CCN(S(=O)(=O)c2ccc(NC(C)=O)cc2)CC1 | 0 | 6 | 4 | 0 | 2 | 52*
O=C(O)CCCN1C(=O)/C(=C/c2cn(-c3ccccc3)nc2-c2cccs2)SC1=S | 3 | 83* | 7 | 50 | -3 | 6
COc1ccc(NC(=O)C2CCCN2S(=O)(=O)c2cccc3nsnc23)c(OC)c1 (centres undefined) | -1 | 0 | 2 | -1 | . | 60*
O=C1NC(=O)/C(=C/c2ccc(-c3cc(C(=O)O)ccc3Cl)o2)S1 | 5 | 4 | 2 | 6 | -9 | 8
